# Laboratory results from ChEMBL document CHEMBL4513216, “Probing the Open Global Health Chemical Diversity Library for Multistage-Active Starting Points for Next-Generation Antimalarials” (ACS Infect Dis, 2020).
# In all, about 69,000 compounds went through this assay and about 8,600 (12%) showed an effect of 50% or more. The sample as a whole holds a higher share of strong results than the screen did.
# Test system: Plasmodium berghei
# Assay: Screen against P. berghei liver stage (PbLuc), transformed with Luciferase, at 10uM
# Format: functional, HepG2
# Conditions: tested at 10 uM
row,SMILES,INHIBITION
1,CN(Cc1ccc(N2CCOCC2)cc1)Cc1noc(C(C)(C)C)n1,-8.51%
2,CCOc1ncccc1CNC(=O)N1CCC(n2cncn2)CC1,11.4%
3,CC1N(CC2CC2)C(=O)COC12CCN(C(=O)c1cccs1)CC2 (configuration not stated),74.8%
4,O=c1[nH]c2c(c(=O)n1C1CCCCC1)CCC2Nc1ccc(Cl)cc1 (configuration not stated),46.5%
5,CC(C)CN(CC(O)c1ccc(F)cc1)C(=O)c1cc[nH]n1 (configuration not stated),39.5%
6,Cc1cc(C2CCC2)nc(N2CCC3(CCCNC3=O)C2)n1 (configuration not stated),42.5%
7,CC[C@H](Cn1ncc2ccccc2c1=O)NC(=O)c1cnc(C)cn1,1.62%
8,CCCC(=O)N1CCC(c2cc3n(n2)[C@@H](C(F)(F)F)C[C@@H](C)N3)CC1,36.4%
9,CNC(=O)CN1CCCC12CCN(C(=O)c1ccc(F)cc1)CC2,42.4%
10,NC(=O)Cn1ccnc1C1CCCN(Cc2ccccc2OC(F)F)C1 (configuration not stated),46.4%
11,COCCCN1CC2(CCN(C(=O)c3ncc(F)cc3F)CC2)CC1=O,58.1%
12,CC(C)(C)NC(=O)N1CCC(Oc2ccc(C(F)(F)F)cn2)CC1,86.3%
13,O=S(=O)(c1ccc2c(c1)OCCO2)N1CCc2ccccc2C1,57.6%
14,CCC1C(=O)NCCN1c1cc(C)ncn1 (configuration not stated),26.8%
15,c1ccc(NCc2ccc(Cn3ccnc3)cc2)nc1,6.7%
16,O=C(CC1[C@H]2CN(c3ncccn3)C[C@@H]12)Nc1cccnc1 (some centres not stated),13.7%
17,COc1ccc(CNC(=O)NCCc2csc(C)n2)cn1,36.1%
18,CNc1nc(CNC(=O)Nc2ccc(OC)cc2C)cs1,21.5%
19,COc1cc(C(=O)N(C)Cc2nccn2CC(F)(F)F)ccc1C,10.7%
20,CCc1n[nH]c(C2CN(C(=O)c3cc(C(N)=O)cs3)CCO2)n1 (configuration not stated),-15.5%
21,O=C1CC2(CCCNC2)C(=O)N1Cc1ccccc1 (configuration not stated),27.4%
22,O=C1CN(CCS(=O)(=O)c2ccc(Cl)cc2)CCN1,14%
23,COc1c(C(=O)N2CCOCC2)cnc2c1c(C)nn2C,2.59%

row,SMILES,INHIBITION
1,O=c1ccc2c(n1Cc1cccnc1)CCC(NCc1cccnc1)C2 (configuration not stated),-2.03%
2,CN(C)C(CNC(=O)NCCc1cccc(O)c1)c1ccco1 (configuration not stated),41.4%
3,Cn1ccc(CN2CCN(CC3CC3)CC2)cc1=O,21.5%
4,CC(C)Nc1ncnc2c1CCN(Cc1ccoc1)CC2,-22.1%
5,CN1CCC(N(CCc2ccccc2)C(=O)c2ccc(C#N)cc2)CC1,53.1%
6,Cc1ccc(CC(=O)NC(C)C(=O)N2CCS(=O)(=O)CC2)cc1 (configuration not stated),-11.1%
7,Cn1cc(CN2CCOCC3(C2)CN(c2ccccc2)C(=O)CO3)cn1 (configuration not stated),17.1%
8,CCNC(=O)[C@@H]1C[C@@H](N)CN1Cc1ccc(Sc2ccc(C)cc2)o1,77.7%
9,CSCc1ccc(N2CCN(c3ccc(Cl)cn3)CC2)nc1,38.3%
10,Cn1cc(CN2CCn3cnc(COCC4CC4)c3C2)cn1,5.63%
11,Cc1cccc(C(=O)N2CCCCC2c2nc3cc(F)ccc3[nH]2)n1 (configuration not stated),39.1%
12,O=C(c1cccc2c1OCO2)N1CCCC(n2cccn2)C1 (configuration not stated),28.5%
13,CC1CN(C(=O)c2ccn(C)c(=O)c2)c2ccccc2NC1=O (configuration not stated),-24%
14,CN(C)C[C@H]1OC[C@@H]2CN(C(=O)NCc3cccnc3)CC[C@@H]21,5.63%
15,Cc1cc(C(=O)NCCN2CCC(C)CC2)nn1C(C)(C)C,36.8%
16,Cc1nccn1CCC1CCCCN1Cc1ccc2c(c1)OCCO2 (configuration not stated),51.3%
17,CS(=O)(=O)N1C[C@@H](NC(=O)c2ccno2)[C@@H]2OCCC[C@@H]21,36.7%
18,Cn1cc([C@@H]2CN(S(=O)(=O)c3ccccc3F)C[C@H]2N)c2ccncc21,18%
19,OC(c1ccccn1)C1CCN(Cc2cc3n(n2)CCNC3)CC1 (configuration not stated),61.5%
20,O=C(c1cocn1)N1CCC2(CC1)COC(COCc1ccccn1)C2 (configuration not stated),8.03%
21,NC1(CN2CCOCC2)CCCCC1,8.12%
22,COc1cccc(CCC2CCCN(C(=O)c3cnccn3)C2)c1 (configuration not stated),81.1%
23,CCn1ccnc1CNCC(c1ccc(C)s1)N1CCOCC1 (configuration not stated),60.3%

row,SMILES,INHIBITION
1,CC(C)Cc1noc(CN(C)c2cc(N(C)C)ncn2)n1,-8.75%
2,O=C(NCCSC1CCCC1)c1cnccn1,4.41%
3,O=C(N1CCOCC1)[C@@]12CCO[C@@H]1CCN(Cc1ccncc1)C2,83.2%
4,CC(=O)N1CCC2(CC1)CN(C)CC[C@H]2C(F)(F)F,-22.1%
5,O=C(CN1CCCC1Cn1cncn1)Nc1cccnc1 (configuration not stated),-9.86%
6,COCCNC(=O)C1CN(Cc2cccc(C)n2)Cc2ccnn2C1 (configuration not stated),7.77%
7,Cn1cnnc1S(=O)(=O)Cc1cc(Cl)c2c(c1)OCO2,68.4%
8,COCC(=O)N1CCC2(CC1)COC(COCc1ccccn1)C2 (configuration not stated),33%
9,CCN1CCO[C@@H]2CN(S(=O)(=O)c3cccs3)CC[C@@H]2C1,15.6%
10,CCOC(=O)N1CCC(OC)c2ccccc2N(CC(=O)NC)C(=O)C1 (configuration not stated),42.7%
11,COc1ccc(NCCC(=O)NCc2cccnc2N(C)C)cc1,-14.9%
12,Cn1ccc(NC(=O)Cc2cccc(F)c2)n1,-74.2%
13,c1coc(CN2CCc3ncnc(C4CCOC4)c3CC2)c1 (configuration not stated),79.6%
14,COCCNC(=O)C1CC(=O)N(c2n[nH]c3cccc(F)c23)C1 (configuration not stated),-23.7%
15,CCn1nc(C)cc1NC(=O)CCn1nc(C)c(Br)c1C,31.7%
16,COc1ccccc1CC(=O)NC1CCCc2cn[nH]c21 (configuration not stated),8.31%
17,O=C(NCCn1ccnc1)N1CCN(Cc2cccnc2)CC1,-33.7%
18,O=C(NCC(CO)Cc1ccc(Cl)cc1)c1ccncc1Cl (configuration not stated),5.21%
19,Fc1cnc(N2CCCC3(CCN(Cc4nccs4)C3)C2)nc1 (configuration not stated),55.5%
20,COc1coc(CN2CCCC(CCc3ccc(F)cc3)C2)cc1=O (configuration not stated),73.5%
21,O=C1CCC(CCC(=O)N2CCC2c2cccs2)=NN1 (configuration not stated),11.2%
